# Test results published in paper PMC7862700, “An all-to-all approach to the identification of sequence-specific readers for epigenetic DNA modifications on cytosine”.
# Columns and labels:
# Assay in all cases: DAPPL (digital affinity profiling via proximity ligation, sequencing); 10 mM Tris-HCl pH 7.5, 50 mM NaCl, 1 mM DTT, 4% glycerol, room temperature, 30 min; GST-TFs on glutathione beads, 16-mer random dsDNA library, 0.1% formaldehyde crosslink after washing; high values mean tight binding
# FEV = molecular target: T1, FEV (Homo sapiens, UniProt Q99581 1-238); conditions: protein: recombinant; tags: N-terminal GST; dsDNA, one strand shown
# T1 sequence: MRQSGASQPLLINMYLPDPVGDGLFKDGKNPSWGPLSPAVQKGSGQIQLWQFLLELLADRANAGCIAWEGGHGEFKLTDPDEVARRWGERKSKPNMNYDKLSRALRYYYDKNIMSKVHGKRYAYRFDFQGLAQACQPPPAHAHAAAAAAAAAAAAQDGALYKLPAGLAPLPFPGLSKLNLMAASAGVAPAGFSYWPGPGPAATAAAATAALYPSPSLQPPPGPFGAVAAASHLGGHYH
# In short: (§1)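 Human transcription factors fused to GST were expressed in yeast, captured on glutathione beads, given DNA barcodes and pooled with a GST-only negative control. Pools were incubated with 200 nmole of a 16-mer random double-stranded DNA library in Tris/NaCl/DTT/glycerol buffer at room temperature for 30 min. They were then washed, crosslinked with 0.1% formaldehyde, proximity-ligated (BsaI/T4 ligase, 1 h, 37 °C), PCR-amplified and sequenced on an Illumina NextSeq500. Binding signal is each 6-mer's read frequency for a factor divided by its frequency for the GST control.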
# ETV5 = ETV5 (Homo sapiens, UniProt P41161 1-510); conditions: protein: recombinant; tags: N-terminal GST; dsDNA, one strand shown
# Sequence of ETV5 (P41161 whole entry): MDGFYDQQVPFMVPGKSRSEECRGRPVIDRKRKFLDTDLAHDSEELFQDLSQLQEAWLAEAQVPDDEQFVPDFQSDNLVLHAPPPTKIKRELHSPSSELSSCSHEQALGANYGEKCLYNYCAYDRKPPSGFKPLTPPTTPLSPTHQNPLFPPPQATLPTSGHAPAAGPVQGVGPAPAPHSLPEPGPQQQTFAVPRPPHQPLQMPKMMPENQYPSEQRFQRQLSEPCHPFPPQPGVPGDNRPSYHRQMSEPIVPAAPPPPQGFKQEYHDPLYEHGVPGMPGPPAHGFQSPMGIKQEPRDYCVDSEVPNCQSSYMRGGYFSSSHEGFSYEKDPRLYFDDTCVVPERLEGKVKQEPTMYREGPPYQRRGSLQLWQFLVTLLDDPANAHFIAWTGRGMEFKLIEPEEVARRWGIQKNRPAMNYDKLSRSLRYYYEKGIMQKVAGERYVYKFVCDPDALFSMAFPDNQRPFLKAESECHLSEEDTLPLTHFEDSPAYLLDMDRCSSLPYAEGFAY
# In short: as §1
# HSF1 = HSF1 (Homo sapiens, UniProt Q00613 1-529); conditions: protein: recombinant; tags: N-terminal GST; chain copies: 3; dsDNA, one strand shown
# Sequence of HSF1 (Q00613 whole entry): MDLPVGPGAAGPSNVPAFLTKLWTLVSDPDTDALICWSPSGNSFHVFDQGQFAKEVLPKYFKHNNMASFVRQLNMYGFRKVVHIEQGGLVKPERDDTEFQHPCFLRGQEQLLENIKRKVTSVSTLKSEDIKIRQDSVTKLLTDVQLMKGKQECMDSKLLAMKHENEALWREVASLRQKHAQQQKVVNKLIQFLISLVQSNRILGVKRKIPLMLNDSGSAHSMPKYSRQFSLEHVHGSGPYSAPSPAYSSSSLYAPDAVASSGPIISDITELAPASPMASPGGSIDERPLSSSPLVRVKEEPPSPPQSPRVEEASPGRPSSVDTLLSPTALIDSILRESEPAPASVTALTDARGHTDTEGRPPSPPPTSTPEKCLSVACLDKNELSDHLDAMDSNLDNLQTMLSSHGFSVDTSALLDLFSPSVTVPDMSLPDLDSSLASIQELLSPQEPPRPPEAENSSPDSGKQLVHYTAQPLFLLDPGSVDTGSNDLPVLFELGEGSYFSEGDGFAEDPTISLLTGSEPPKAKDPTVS
# In short: as §1
# SPIC = molecular target: T2, SPIC (Homo sapiens, UniProt Q8N5J4 1-248); conditions: protein: recombinant; tags: N-terminal GST; dsDNA, one strand shown
# T2 sequence: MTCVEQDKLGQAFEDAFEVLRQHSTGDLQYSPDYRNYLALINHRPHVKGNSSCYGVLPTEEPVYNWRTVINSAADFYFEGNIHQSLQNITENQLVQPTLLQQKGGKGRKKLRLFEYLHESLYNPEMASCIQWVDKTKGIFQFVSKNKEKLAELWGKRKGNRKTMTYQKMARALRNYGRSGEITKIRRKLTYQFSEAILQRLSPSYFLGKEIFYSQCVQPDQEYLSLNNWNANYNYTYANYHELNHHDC
# In short: as §1
# ELF4 = ELF4 (Homo sapiens, UniProt Q99607 1-663); conditions: protein: recombinant; tags: N-terminal GST; dsDNA, one strand shown
# Sequence of ELF4 (Q99607 whole entry): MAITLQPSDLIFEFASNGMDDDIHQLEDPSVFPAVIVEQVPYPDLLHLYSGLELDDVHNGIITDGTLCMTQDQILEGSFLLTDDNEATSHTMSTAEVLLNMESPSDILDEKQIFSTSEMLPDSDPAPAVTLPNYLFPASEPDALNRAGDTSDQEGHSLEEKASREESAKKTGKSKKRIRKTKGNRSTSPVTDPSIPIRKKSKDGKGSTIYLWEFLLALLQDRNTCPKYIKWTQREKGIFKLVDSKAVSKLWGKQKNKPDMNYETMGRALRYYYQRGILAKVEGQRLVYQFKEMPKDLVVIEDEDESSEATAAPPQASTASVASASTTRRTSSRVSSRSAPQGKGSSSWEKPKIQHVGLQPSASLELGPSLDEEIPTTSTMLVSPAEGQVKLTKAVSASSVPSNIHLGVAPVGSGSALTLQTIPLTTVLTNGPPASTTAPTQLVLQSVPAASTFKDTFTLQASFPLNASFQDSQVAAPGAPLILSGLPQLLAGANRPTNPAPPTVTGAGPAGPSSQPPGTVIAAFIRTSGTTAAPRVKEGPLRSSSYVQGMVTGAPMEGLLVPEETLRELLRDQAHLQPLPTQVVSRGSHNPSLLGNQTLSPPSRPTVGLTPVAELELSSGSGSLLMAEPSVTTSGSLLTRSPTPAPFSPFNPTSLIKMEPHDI
# In short: as §1
# ELK4 = molecular target: T3, ELK4 (Homo sapiens, UniProt P28324-2 1-405); conditions: protein: recombinant; tags: N-terminal GST; dsDNA, one strand shown
# T3 sequence: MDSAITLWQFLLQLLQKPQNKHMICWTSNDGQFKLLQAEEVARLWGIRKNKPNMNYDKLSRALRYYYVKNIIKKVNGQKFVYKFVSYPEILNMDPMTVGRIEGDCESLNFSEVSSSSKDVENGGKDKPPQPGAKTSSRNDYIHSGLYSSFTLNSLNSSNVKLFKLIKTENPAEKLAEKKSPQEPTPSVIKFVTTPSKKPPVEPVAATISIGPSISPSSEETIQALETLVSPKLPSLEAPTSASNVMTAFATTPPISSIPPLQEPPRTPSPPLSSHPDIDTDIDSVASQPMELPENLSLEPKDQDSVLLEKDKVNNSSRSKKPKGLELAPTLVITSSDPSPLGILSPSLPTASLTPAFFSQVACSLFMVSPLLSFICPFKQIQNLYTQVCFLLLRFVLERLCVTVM
# In short: as §1
# ETV2 = molecular target: T4, ETV2 (Homo sapiens, UniProt O00321 1-342); conditions: protein: recombinant; tags: N-terminal GST; dsDNA, one strand shown
# T4 sequence: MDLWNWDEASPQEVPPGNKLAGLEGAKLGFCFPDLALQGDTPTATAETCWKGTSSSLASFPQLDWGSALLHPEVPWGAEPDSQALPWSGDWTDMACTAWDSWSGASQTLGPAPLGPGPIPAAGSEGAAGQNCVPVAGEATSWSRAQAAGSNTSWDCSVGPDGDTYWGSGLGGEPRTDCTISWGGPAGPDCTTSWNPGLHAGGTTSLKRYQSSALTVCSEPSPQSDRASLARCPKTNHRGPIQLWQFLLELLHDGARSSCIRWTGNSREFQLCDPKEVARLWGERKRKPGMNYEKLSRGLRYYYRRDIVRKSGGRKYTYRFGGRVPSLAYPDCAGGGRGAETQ
# In short: as §1
# ELF3 = molecular target: T5, ELF3 (Homo sapiens, UniProt P78545 1-371); conditions: protein: recombinant; tags: N-terminal GST; dsDNA, one strand shown
# T5 sequence: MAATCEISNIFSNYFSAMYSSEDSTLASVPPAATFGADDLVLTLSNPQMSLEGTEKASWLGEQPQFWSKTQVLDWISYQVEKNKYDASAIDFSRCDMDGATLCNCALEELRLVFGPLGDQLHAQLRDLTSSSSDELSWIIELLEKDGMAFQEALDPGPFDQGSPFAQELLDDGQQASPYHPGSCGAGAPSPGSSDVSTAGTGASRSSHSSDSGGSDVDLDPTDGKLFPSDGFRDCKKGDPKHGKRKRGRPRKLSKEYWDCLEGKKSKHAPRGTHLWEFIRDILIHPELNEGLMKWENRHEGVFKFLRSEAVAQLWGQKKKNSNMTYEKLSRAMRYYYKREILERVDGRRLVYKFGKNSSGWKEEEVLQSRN
# In short: as §1
# CRX = CRX (Homo sapiens, UniProt O43186 1-299); conditions: protein: recombinant; tags: N-terminal GST; dsDNA, one strand shown
# Sequence of CRX (O43186 whole entry): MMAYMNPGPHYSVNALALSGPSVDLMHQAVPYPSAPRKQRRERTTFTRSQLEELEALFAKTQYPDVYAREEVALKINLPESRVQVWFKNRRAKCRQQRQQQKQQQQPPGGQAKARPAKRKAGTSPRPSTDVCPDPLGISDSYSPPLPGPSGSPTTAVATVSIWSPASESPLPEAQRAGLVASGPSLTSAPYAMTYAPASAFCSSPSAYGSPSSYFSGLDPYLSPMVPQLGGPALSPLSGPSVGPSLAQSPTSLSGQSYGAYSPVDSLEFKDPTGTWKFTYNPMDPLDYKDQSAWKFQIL
# In short: as §1
sequence,measurement,setting,value
ATCGAT,binding signal,FEV,"1.02 fold enrichment (6-mer frequency, TF over GST control)"
same,binding signal,ETV5,"1.17 fold enrichment (6-mer frequency, TF over GST control)"
same,binding signal,HSF1,"1.26 fold enrichment (6-mer frequency, TF over GST control)"
same,binding signal,SPIC,"1.2 fold enrichment (6-mer frequency, TF over GST control)"
same,binding signal,ELF4,"1.17 fold enrichment (6-mer frequency, TF over GST control)"
same,binding signal,ELK4,"1.23 fold enrichment (6-mer frequency, TF over GST control)"
same,binding signal,ETV2,"1.08 fold enrichment (6-mer frequency, TF over GST control)"
same,binding signal,ELF3,"1.19 fold enrichment (6-mer frequency, TF over GST control)"
same,binding signal,CRX,"1.25 fold enrichment (6-mer frequency, TF over GST control)"
